Laboratory results: the supplement of paper PMC9492666
Counter-ions that a name gives are not always drawn.

System: MDA-MB-231
Assay: relative cell viability, compound + RSL3, vs DMSO (fraction of DMSO control); higher = less growth inhibition
Conditions: 72 h
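Also: breast cancer cell viability read out with the CCK-8 kit after co-treatment of each compound with the ferroptosis inducer RSL3.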

| Compound | relative cell viability |
| --- | --- |
| COC(=O)c1cc(Cl)c(O)c(S(=O)(=O)Nc2cc(-c3ccccc3)c(F)cc2F)c1 + COC(=O)c1ccc([C@H]2c3[nH]c4ccccc4c3C[C@H](C(=O)OC)N2C(=O)CCl)cc1 [RSL3] | 0.573 |
| CN(C)C(=O)Nc1cccc(-c2ccc(N(C)C)cc2)c1 [Atglistatin] + COC(=O)c1ccc([C@H]2c3[nH]c4ccccc4c3C[C@H](C(=O)OC)N2C(=O)CCl)cc1 [RSL3] | 0.562 |
| O=S(=O)(Nc1ccc(C(O)(C(F)(F)F)C(F)(F)F)cc1)c1cccs1 + COC(=O)c1ccc([C@H]2c3[nH]c4ccccc4c3C[C@H](C(=O)OC)N2C(=O)CCl)cc1 [RSL3] | 0.63 |
| C[C@H](CCC(=O)O)[C@H]1CC[C@H]2[C@@H]3C[C@H](O)[C@@H]4C[C@H](O)CC[C@]4(C)[C@H]3CC[C@]12C [Hyodeoxycholic acid] + COC(=O)c1ccc([C@H]2c3[nH]c4ccccc4c3C[C@H](C(=O)OC)N2C(=O)CCl)cc1 [RSL3] | 0.611 |
| CCCC[S+]([O-])c1sc2nc(-c3cccs3)cc(-c3ccccc3)c2c1N (stereo not drawn) + COC(=O)c1ccc([C@H]2c3[nH]c4ccccc4c3C[C@H](C(=O)OC)N2C(=O)CCl)cc1 [RSL3] | 0.513 |
| Cn1c2cc([S+](C)[O-])sc2c2cnn(Cc3cccc(N)c3)c(=O)c21 (stereo not drawn) + COC(=O)c1ccc([C@H]2c3[nH]c4ccccc4c3C[C@H](C(=O)OC)N2C(=O)CCl)cc1 [RSL3] | 0.677 |
| C=CC[S+]([O-])C[C@H](N)C(=O)O (stereo partly drawn) [Alliin] + COC(=O)c1ccc([C@H]2c3[nH]c4ccccc4c3C[C@H](C(=O)OC)N2C(=O)CCl)cc1 [RSL3] | 0.704 |
| C[C@H]1N=C(N(C)C)N=C(N)N1 [Imeglimin hydrochloride] + COC(=O)c1ccc([C@H]2c3[nH]c4ccccc4c3C[C@H](C(=O)OC)N2C(=O)CCl)cc1 [RSL3] | 0.647 |
| COc1cc(N(C)C)cc(CN(C)CCc2ccc([N+](=O)[O-])cc2)c1O [CDC25 Phosphatase Inhibitor I] + COC(=O)c1ccc([C@H]2c3[nH]c4ccccc4c3C[C@H](C(=O)OC)N2C(=O)CCl)cc1 [RSL3] | 0.886 |
| CSc1ccc(C(=O)/C=C/c2cc(C)c(OC(C)(C)C(=O)O)c(C)c2)cc1 [Elafibranor] + COC(=O)c1ccc([C@H]2c3[nH]c4ccccc4c3C[C@H](C(=O)OC)N2C(=O)CCl)cc1 [RSL3] | 0.685 |
| COC(=O)N(CC(=O)O)Cc1cccc(OCc2nc(-c3ccc(Cl)cc3)oc2C)c1 + COC(=O)c1ccc([C@H]2c3[nH]c4ccccc4c3C[C@H](C(=O)OC)N2C(=O)CCl)cc1 [RSL3] | 0.709 |
| CCOC(=O)C(C)(C)Oc1ccc(Cl)cc1 [Clofibrate] + COC(=O)c1ccc([C@H]2c3[nH]c4ccccc4c3C[C@H](C(=O)OC)N2C(=O)CCl)cc1 [RSL3] | 0.619 |
| Cn1nc(C(=O)N(Cc2ccccc2)Cc2ccc(C(=O)O)cc2)c2c1-c1cc(Cl)ccc1OC2 [Nidufexor] + COC(=O)c1ccc([C@H]2c3[nH]c4ccccc4c3C[C@H](C(=O)OC)N2C(=O)CCl)cc1 [RSL3] | 0.673 |
| CCC(C)(Oc1ccc(C2(c3ccc(OC(C)(CC)C(=O)O)cc3)CCCCC2)cc1)C(=O)O (stereo not drawn) [Clinofibrate] + COC(=O)c1ccc([C@H]2c3[nH]c4ccccc4c3C[C@H](C(=O)OC)N2C(=O)CCl)cc1 [RSL3] | 0.452 |
| CC(C)c1nc(N(C)S(C)(=O)=O)nc(-c2ccc(F)cc2)c1/C=C/[C@@H](O)C[C@@H](O)CC(=O)O [Rosuvastatin] + COC(=O)c1ccc([C@H]2c3[nH]c4ccccc4c3C[C@H](C(=O)OC)N2C(=O)CCl)cc1 [RSL3] | 0.527 |
| O=C(O)C(=O)Nc1sc2c(c1C(=O)O)CCNC2 + COC(=O)c1ccc([C@H]2c3[nH]c4ccccc4c3C[C@H](C(=O)OC)N2C(=O)CCl)cc1 [RSL3] | 0.648 |
| CCNC1(C(N)=O)CCN(c2ncnc3c2nc(-c2ccccc2Cl)n3-c2ccc(Cl)cc2)CC1 [Otenabant] + COC(=O)c1ccc([C@H]2c3[nH]c4ccccc4c3C[C@H](C(=O)OC)N2C(=O)CCl)cc1 [RSL3] | 0.39 |
| CC(C)C1=CC2=CC[C@@H]3[C@](C)(CCC[C@@]3(C)C(=O)O)[C@H]2CC1 [Abietic Acid] + COC(=O)c1ccc([C@H]2c3[nH]c4ccccc4c3C[C@H](C(=O)OC)N2C(=O)CCl)cc1 [RSL3] | 0.699 |
